The list is not random: actives were taken first. Their share in the collection is about 7.3%.
Vaccinia Venus: inhibitors of vaccinia virus (Venus reporter); Vaccinia virus Venus reporter expression, fluorescence; Potency, µM (doses to about 36.5 µM), usual class: inhibitors; 330,000 compounds, 0.46% hits; calls by dose curve; tested in A549 cells; further: nearly all actives have a fitted effect of over 30% in size
VACV mCherry inh: inhibitors of vaccinia virus infection (mCherry reporter signal) | Vaccinia virus mCherry reporter infection, fluorescence | Potency, µM (top dose mostly 36.5 µM), usual class: inhibitors | 310,000 compounds, 0.63% hits; calls by dose curve; tested in A549 cells; further: nearly all actives have a fitted effect of over 35% in size
FMDV antiviral: blocks foot and mouth disease virus. AID 1159524. 410,000 compounds, 1.2% hits. Potency, µM (highest dose often 57.9 µM), hits mostly inhibitors. FMDV antiviral cell-based qHTS; calls by dose curve; tested in HEK293T cells; further: read-out not given here; nearly all actives have a fitted effect of over 45% in size
HCMV inh: inhibitors of human cytomegalovirus | HFF cells, HCMV-luciferase reporter, 72 h; hits give low values | activity change, negative = inhibition, % at 57.5 µM | 410,000 compounds, 4.5% hits | AID 1259415; in the data active means activity change below about -60%; inconclusive means no clear call, values can overlap the other calls; inactive means above about -39%
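Inhibition of viral replication was scored as loss of reporter luminescence in HFFs infected with HCMV-luciferase (MOI 1 PFU/cell) for 72 h; compounds tested at 2 doses, normalized to buffer and Salinomycin controls.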
HCV inh: HCV inhibition. Huh7.5.1 HCVcc-Cre infection, luciferase reporter, 44 h. Potency, µM (highest dose often 41.8 µM), usual class: inhibitors. 340,000 compounds, 3.4% hits; active means well fitted inhibition curve with a large enough effect; inconclusive means small, poorly fitted or top-dose-only effect, or another doubt; inactive means no such curve, though single readings can be large or run the other way
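Luciferase read-out (15 sec integration) after a 15 min room-temperature substrate step quantifies HCVcc-Cre infection. Cells, 1,000 per well, had compound added 4 h post-plating, then virus at ~0.5 moi, and were cultured 44 h.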
A number is an active result; - = inactive; ? = inconclusive; . = no result given; [ ] = dose if it differs, or a comment.

SMILES	Vaccinia Venus	VACV mCherry inh	FMDV antiviral	HCMV inh	HCV inh
COc1ccccc1NC(=O)N1CC(=O)N2[C@H](C1)[C@@H](c1ccc(Br)cc1)[C@@H]2CO	.	.	.	-	.
CC(=O)N1CCc2c(sc3c2c(=O)n(CCc2ccccc2)c(=O)n3Cc2ccccc2C)C1	-	-	?	-	.
Cc1ccc(/C=C/C(=O)c2ccccc2)cc1	.	.	-	-	.
CN1CCC(N(C)C(=O)/C=C/c2cn(-c3ccccc3)nc2-c2cccs2)CC1	-	?	-	-110.8	7.94µM
CCOc1ccc(Cn2ccnc2)cc1[N+](=O)[O-]	-	-	-	-	-
Cc1cc(C)c(Nc2nc3ccccc3n3c(C)nnc23)c(C)c1	-	-	-	-	.
Clc1ccc(NN(Cc2ccncc2)c2ccc(Cl)cc2)cc1	-	-	-	-	.
COc1ccc(-c2c(C)[nH]n3c(=O)c(Cc4ccccc4)c(C)nc23)cc1	?	?	-	-88	-
Cc1ccc(/C=C/C(=O)c2ccc(O)cc2)cc1	-	11µM	-	-	-
C/C(N)=C(/C#N)C(=O)CSc1nn(-c2ccc(Cl)cc2)c(=S)s1	.	.	-	-	-
Cc1ccccc1N/C(SCc1cccc(Br)c1)=C(/C#N)C(N)=O	-	-	-	-68	-
Cc1cccc(CNC(=O)CCn2c(=O)c3cccn3c3ccc(F)cc32)c1	-	-	-	-85	.
CC(C)(C)C(=O)Nc1ccc(N=Nc2ccccc2)cc1	-	?	18µM	-62	?
CSc1ncccc1C(=O)N1CCC(C)(C(=O)O)C1 (configuration not stated)	-	-	-	-	.
CC(=O)N1CCc2c(sc(NC(=O)C3CC3)c2-c2nc3ccccc3s2)C1	?	?	25µM	-	13µM
CC1=C(C(=O)OCc2ccc3c(c2)OCO3)C(c2cccc([N+](=O)[O-])c2)NC(=O)N1 (configuration not stated)	-	?	-	-81	11µM
O=c1c(-c2cccc(F)c2)nc2cncnc2n1C1CC1	.	.	-	.	.
O=S(=O)(c1ccccc1)N1CCC(n2nnc3cc(F)ccc32)CC1	-	-	.	-	-
COc1cc2c(cc1OC)C1(CCCC1)C(N)=C2C#N	?	.	-	?	3.2µM
O=C(NCCc1ccccc1)c1cc(=O)[nH]c2ccccc12	-	-	-	-60.5	-
Nc1ccccc1SC(CC(=O)c1ccccc1)c1ccccc1 (configuration not stated)	-	-	-	.	.
Cc1cccc(C)c1NC(=O)C(C(C)C)N1C(=O)C(=O)c2ccccc21 (configuration not stated)	.	.	.	-	.
COc1cc(/C=N\NC(=O)c2ccc(Cn3nc([N+](=O)[O-])c(Cl)c3C)o2)ccc1O	18µM	.	-	-	-
Cc1ccnc(SCC(=O)Nc2sc3c(c2C#N)CCCC3)n1	?	.	?	-	7.94µM
CCOc1cccc(CN(C)CC2CCCN(CCc3ccc(Cl)cc3)C2)c1O (configuration not stated)	.	.	-	-	5µM
SMILES	Vaccinia Venus	VACV mCherry inh	FMDV antiviral	HCMV inh	HCV inh
C/C(CC1CC(C)(C)OC1=O)=N\NC(N)=S (configuration not stated)	-[7.34 µM]	-[7.34 µM]	-	?	-
O=C(CSc1nc2c([nH]c3ccccc32)c(=O)n1-c1ccccc1F)Nc1ccccc1C(F)(F)F	-	-	-	-89	.
CNc1ccccc1C(=O)N1CCc2c([nH]c3ccccc23)C1=O	-	-	-	.	.
Cn1c(=N)n(CC(O)c2cccc3ccccc23)c2ccccc21 (configuration not stated)	-	.	-	-	11µM
CCN1C(=O)[C@H]2[C@H]3[C@H](O)[C@H](O)C/C(=N\OC[C@@H](C)[C@H](OCc4ccccc4)C(C)C)[C@@H]3CC[C@H]2C1=O	.	.	.	.	-[8.37 µM]
COc1cccc2sc(Nc3nnc(-c4ccc(F)cc4)o3)nc12	?	?	-	-	?
CCc1ccc(NC(=O)c2ccc3c(c2)CCN3S(C)(=O)=O)cc1	-	-	-	-	.
Cc1cccc(NC(=O)CCc2nc3sc4c(c3c(=O)[nH]2)CCCC4)c1	-	-	-	-	-
CC[C@H](C)[C@H](NC(=O)OCc1ccccc1)C(=O)OCC(=O)N1CCN(c2ccc(OC)cc2)CC1	.	.	-	-	12.6µM
CCOc1ccc(-c2oc3ccccc3c(=O)c2O)cc1OCC	-	-	-	-65	.
CCCCOC(=O)c1ccc(NC(=O)c2ccc3c(c2)CCN3S(C)(=O)=O)cc1	-	-	35µM	-	.
COc1ccc(CNC(=O)c2ccc(-c3nc(CSc4ccccc4)c(C)o3)cc2)cc1	-	-	-	-	.
COc1ccc(Br)c(Cn2c(C)c(C(=O)NCc3ccccc3C(F)(F)F)sc2=O)c1	-	-	-	?	.
O=C(O)c1cccc(-n2sc3ccccc3c2=O)c1	-	-	-	-61	-
CCCCn1c(CCl)nc2cc(S(=O)(=O)N3CCOCC3)ccc21	-	-	31.6µM	-	?
S=C1NC2=C(CCCC2)C2(CCCCC2)N1	-	.	-	-	-
CCn1c(SCC(=O)Nc2nccs2)nnc1-c1ccccc1	-	-	-	-	-
COc1ccc(C(=Cc2cc(OC)c(OC)cc2[N+](=O)[O-])C(=O)O)cc1	-	-	-	-99.0	-
COc1ccccc1CN(Cc1ccco1)c1cnc(S(C)(=O)=O)nc1C(=O)Nc1cc(C)ccc1C	-	-	-	-	.
Cc1nc([N+](=O)[O-])cn1CC(=O)Nc1ccc([N+](=O)[O-])cc1	-	-	-	-	-
Cc1ccc(CSc2nc3ccccc3c(=O)n2C)cc1	-	-	?	-65	?
CCC(C)n1c(O)c(C=NCCc2ccccc2)c(=O)[nH]c1=S (configuration not stated)	.	.	-	-	-
O=C(CSCC(=O)c1ccc([N+](=O)[O-])cc1)c1ccc([N+](=O)[O-])cc1	-	-	-	.	.

Bioassay records as filed in PubChem.
